High-throughput results deposited in PubChem BioAssay by several laboratories.
Only some compounds are listed: those with a hit (about 1.8% of all), similar ones and a draw of the others.
Gli-Sufu antag – Gli-Sufu pathway antagonism. Sufu-KO-LIGHT fibroblasts, Gli luciferase reporter luminescence. inhibition, % at 5 µM. hit rate 0.74% among 340,000;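 active means inhibition above about 55%, limit read from the data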
697 NFkB inh – inhibitors of the PMA/ionomycin-induced NF-kB reporter in 697 B cells; AID 435022; inhibition, % at 4 µM; hit rate 0.33% among 330,000; 697 B-cell NF-kB luciferase reporter, 16 h; in the data active means inhibition above about 35%
Jurkat NFkB inh – lowers PMA/ionomycin-induced NF-kB signal in Jurkat cells; PMA/ionomycin-induced NF-kB luciferase reporter, luminescence; inhibition, % at 4 µM; hit rate 0.53% among 330,000; AID 435003; in the data active means inhibition above about 50%
Beta cell apopt – blocks beta cell apoptosis | protection from apoptosis, % (concentration not given with the values) | AID 435005 | hit rate 0.8% among 300,000 | INS-1E cytokine-induced death, ATP luminescence, 48 h; percent of positive-control rescue, neutral wells zero;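 active means Every replicate reaches about 75%, or at least half do and their mean reaches it too, limit read from the data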;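 further: higher means more ATP so stronger rescue from cytokine killing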
697 NFkB conf – inhibitors of the PMA/ionomycin-induced NF-kB reporter in 697 B cells, retest | 697 B-cell NF-kB luciferase, 16 h | hit rate 35% among 2,000 | shares compounds with 697 NFkB inh | inhibition, % at 4 µM; in the data active means inhibition mostly above about 28%, no sharp cut-off; inactive means mostly below about 22%
Each line names hits and unclear results; the compound was inactive in the other large screens (follow-up assays come after a bar, where shown).

COCCCNC(=O)c1c(N)n(-c2cccc(S(N)(=O)=O)c2)c2nc3ccccc3nc12	none
Cc1c(NC(=O)Nc2ccc(Cl)cc2)c(=O)n(-c2ccccc2)n1C	none (no result: Beta cell apopt)
COc1cccc(NC(=O)C2CCCN2C(=O)Nc2ccccc2)c1 (stereo not drawn)	none
Cn1c(=O)c2c(SCC(=O)Nc3ccccc3F)nc(-c3ccccc3F)nc2n(C)c1=O	697 NFkB inh 47.6 | 697 NFkB conf 12.2
CCCCOc1ncnc2c1[nH]c1ccccc12	none
CCOc1cc(/C=N/NC(=O)c2ccc(NC(=O)C3CC3)cc2)ccc1O	697 NFkB inh 39 | 697 NFkB conf inactive
CCOC(=O)C1=C(N)n2c(s/c(=C\c3cccnc3)c2=O)=C(C(=O)OC)C1c1cccnc1 (stereo not drawn)	697 NFkB inh 37.2 | 697 NFkB conf inactive
CC(=O)c1ccc(N=Nc2ccc(C)cc2)cc1	none (no result: Beta cell apopt) | 697 NFkB conf inactive
COc1ccc(S(=O)(=O)N2CCCCCC2)cc1C(=O)N1CCCCC1	none
COc1ccc(CNC(=S)NCc2ccc(OC(C)C)cc2)cc1	none
COc1ccc2c(c1)C(C)CC(C)(C)N2C(=O)NC1CCCCC1 (stereo not drawn)	none
Fc1ccc(-c2noc(-c3ccc4c(c3)CCO4)n2)cc1	none | 697 NFkB conf inactive
CC1(C)Cc2ccccc2-c2nc(NN)[nH]c(=O)c21	none
CC(=O)c1ccc(N=Nc2ccc(N(C)C)cc2)cc1	none
CCOc1ccc2oc(-c3ccccc3)c(C(=O)N3CCN(CCO)CC3)c2c1	none (no result: 697 NFkB inh, Jurkat NFkB inh, Beta cell apopt)
CCN(CC(=O)Nc1c(F)cccc1F)C(=O)c1cc(S(=O)(=O)N2CCOCC2)ccc1N1CCCC1	697 NFkB inh 39.6 | 697 NFkB conf 32.2
CCc1nc(SCC(=O)OC(C)C)c2ccccc2n1	none
Cn1c(-c2ccccc2)cc2onc(-c3ccccc3)c2c1=O	none | 697 NFkB conf inactive
COc1cc(CCNC(=O)c2cnn3ccccc23)cc(OC)c1OC	none
O=C(NC1CCS(=O)(=O)C1)c1ccc(S(=O)(=O)NCC2CCCO2)cc1 (stereo not drawn)	none
CC(C)(C)c1ccc(NC(=O)CC2(C(F)(F)F)OCCO2)cc1	none
N#CCCn1cc(CNCc2ccccc2)c(-c2cccc([N+](=O)[O-])c2)n1	none
O=C(Nc1ccc(N2CCCC2)cc1)c1cccc(F)c1	none | 697 NFkB conf inactive
COc1cccc(CSc2nnc(-c3ccncc3)n2C)c1	none
CCC(=O)Nc1ccc2oc(-c3cccc(C)c3)nc2c1	none | 697 NFkB conf inactive
CN(C(=O)c1ccc(NC(=O)Cc2cccc(NC(=O)C3CCCN(C(=O)C4CCCC4)C3)c2)cc1)C1CC1 (stereo not drawn)	none (no result: 697 NFkB inh, Jurkat NFkB inh, Beta cell apopt)
O=C1CCCc2c1[nH]c1ccc(CN3CCCCC3)cc21	697 NFkB inh 38 | 697 NFkB conf 29
COc1cc2c3c(c1)c(N=NC(N)=S)c(O)n3C(C)(C)C=C2C	697 NFkB inh 41.8 | 697 NFkB conf 41.7
CCCN(CCC)C(=O)Cn1c(=O)n(CCCCC(=O)NC2CCCC2)c(=O)c2ccccc21	none
COc1ccc(NC(=O)CSc2nnnn2C2CCCC2)c(OC)c1	none (no result: Beta cell apopt)
COc1ccc(C#Cc2c(-c3ccsc3)oc3ccc(N4CCOCC4)cc23)cc1	none
O=C(Nc1cccc2ccccc12)c1ccc(OC(=S)N2CCOCC2)cc1	none | 697 NFkB conf inactive
COc1ccc(-c2noc(N3CCC(C(=O)Nc4cccc(OC)c4)CC3)n2)cc1	697 NFkB inh 42 | 697 NFkB conf 34
Cc1cc(NC(=O)c2cc(-c3ccco3)on2)no1	697 NFkB inh 37.2 | 697 NFkB conf inactive
O=C(Cn1c(NCCCO)nc2ccccc21)c1ccc(Cl)cc1	none
CCOc1cc(CNCc2ccccc2)ccc1OCc1ccc(Cl)cc1	none
C(=N\Nc1nc2ccccc2[nH]1)/c1cccc2nccnc12	none | 697 NFkB conf inactive
Cc1ccc(OCCn2cc(C(=S)N3CCCC3)c3ccccc32)cc1C	none | 697 NFkB conf inactive
CC(CO)(CO)NCc1ccc(-c2ccccc2)cc1	none
CCN(CC)c1ccc2cc(C(C)=O)c(=O)oc2c1	none
O=[N+]([O-])c1ccccc1N/N=C\c1ccccc1Cl	none
Cc1nc(C)c(-c2csc(Nc3ccccn3)n2)s1	none (no result: Beta cell apopt) | 697 NFkB conf inactive
Cc1ccccc1NC(=O)/C(C#N)=C\c1cc(C)n(-c2ccc(C(=O)O)cc2)c1C	697 NFkB inh 39.7 | 697 NFkB conf inactive
CC(C)(C)c1ccc(C(=O)CC(=O)c2cc(Cl)ccc2O)cc1	none
Cc1ccc(S(=O)(=O)N(C)C)cc1NC(=O)c1ccc2ccccc2n1	none
COc1ccccc1CCNC(=O)C1CCC(=O)N(Cc2cccc(F)c2)C1 (stereo not drawn)	none (no result: Beta cell apopt)
Cc1ccc2nc(NC(=O)c3ccco3)sc2c1	none | 697 NFkB conf inactive
COc1ccc(OC)c(S(=O)(=O)Nc2ccc(-c3ccc4nnc(C)n4n3)cc2)c1	697 NFkB inh 50.2 | 697 NFkB conf 39.0
CCOc1ccc(CCNC(=O)c2sc3nc4n(c(=O)c3c2C)CCC4)cc1OCC	none
CC(C)N(c1ccccc1)c1ccc(NC(=O)CCl)cc1	697 NFkB inh 35 | 697 NFkB conf inactive
CC(=O)N[C@@H](Cc1c[nH]c2ccccc12)C(=O)OCC(=O)Nc1ccc(S(=O)(=O)N(C)C)cc1	none
Cc1oc(-c2ccccc2Cl)nc1CSCC(=O)N1CCCC1	none | 697 NFkB conf inactive
Oc1ccc(CN2CCN(Cc3ccccc3)CC2)c2cccnc12	none
CCN(CC(=O)Nc1c(F)cccc1F)C(=O)c1cc([N+](=O)[O-])ccc1N1CCCCC1	697 NFkB inh 35.3 (no result: Beta cell apopt) | 697 NFkB conf 43.7
CCc1nc(SCC(=O)N2c3ccccc3CC2C)c2c(C)c(C)sc2n1 (stereo not drawn)	none | 697 NFkB conf inactive
NC(=O)CCCn1c(C(=O)c2cc(Cl)c(N)c(Cl)c2)c2ccc([N+](=O)[O-])cc2[n+]1[O-]	none | 697 NFkB conf inactive
COC(=O)c1cccc(C(=O)N2CCCC(C(=O)c3cc(F)ccc3F)C2)c1 (stereo not drawn)	697 NFkB inh 39 | 697 NFkB conf inactive
Cc1cccc(-c2nc(CS(=O)CC(=O)NCc3cccs3)c(C)o2)c1 (stereo not drawn)	none
CCN(CC(=O)Nc1ccc(NC(C)=O)cc1)C(=O)c1ccc(=O)n(C)n1	none
O=C(CC1C(=O)NCCN1Cc1ccc(-c2ccccc2)cc1)NCc1ccccc1 (stereo not drawn)	none
COc1ccc(S(=O)(=O)Nc2ccc(N(C)C(C)=O)cc2)cc1	697 NFkB inh 37 | 697 NFkB conf inactive
Cc1ccc(Nc2nc(=O)c3cccnc3s2)c(Br)c1	none | 697 NFkB conf inactive
Cc1nnc2ccc(-c3ccc(NS(=O)(=O)c4ccccc4)cc3)nn12	697 NFkB inh 37.5 (no result: Beta cell apopt) | 697 NFkB conf inactive
O=C(CCCl)Nc1nc2c(s1)CCc1ccccc1-2	none | 697 NFkB conf inactive
CCc1ccc2oc(-c3cccc(N)c3)nc2c1	none | 697 NFkB conf inactive
O=C(Nc1nc2ccc(Cl)cc2s1)c1ccco1	none | 697 NFkB conf inactive
Cc1ccc(NC(=O)Cn2c(O)c(N=NC(N)=S)c3ccccc32)cc1	697 NFkB inh 40 | 697 NFkB conf inactive
CC(=O)c1ccc(N2CCN(c3ccnc4cc(Cl)ccc34)CC2)cc1	697 NFkB inh 42 | 697 NFkB conf inactive
